Screens deposited in PubChem BioAssay by National Center for Advancing Translational Sciences (NCATS).
The list is not random: actives were taken first. Their share in the collection is about 7.4%.
NPC1 prom act: qHTS Assay for NPC1 Promoter Activators; Huh7 NPC1 promoter luciferase reporter, 24 h; Potency, µM (titrated, usually from 9.22 µM), inactives show top-dose activation, actives largely listed as activators; hit rate 2.4% among 320,000; note: % of control where 0% means no effect; nearly all actives have a fitted effect of over 60% in size
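In 1536-well qHTS, Huh7 cells harboring an NPC1 promoter–luciferase construct received compound for 24 h; activation was quantified by luminescence following luciferase reagent addition.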
ELG1 genotox: qHTS screen for small molecules that induce genotoxicity in human embryonic kidney (HEK293T) cells expressing luciferase-tagged ELG1. HEK293T ELG1-luciferase reporter, luminescence, 16 h. Potency, µM (top dose mostly 46 µM), inactives show at the highest dose activity change, positive = activation, hits mostly activators. hit rate 1.3% among 330,000. AID 504466, 2011; note: % of control where 0% means no effect; nearly all actives have a fitted effect of over 60% in size
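Luminescence read-out: rising ELG1-luciferase signal, reflecting elevated ELG1 protein under genetic stress, flags genotoxic compounds. Cells were treated for 16 hr at 37 °C before ONE-Glo detection.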
SMN2 splice up: qHTS Assay for Enhancers of SMN2 Splice Variant Expression | HEK293 SMN2-luciferase splicing reporter, luminescence, 30-36 h | Potency, µM (top dose mostly 46.1 µM), for inactives: top-dose activity change, positive = activation, actives largely listed as activators | hit rate 2.8% among 210,000 | AID 1458, 2008; note: % of control where 0% means no effect; nearly all actives have a fitted effect of over 55% in size
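qHTS luciferase splicing reporter: luminescence rises when SMN2 exon 7 is included in transfected HEK293 cells. Compound exposure lasted 30-36 h at 37C, with 4.5 mM final sodium butyrate as control, followed by a ONE-Glo read.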
FLuc modulator: qHTS profiling assay for firefly luciferase inhibitor/activator using purifed enzyme and Km concentrations of substrates (counterscreen for miR-21 project) | Potency, µM (doses to about 57.5 µM), for inactives: top-dose activity change, negative = inhibition, actives largely listed as inhibitors | purified FLuc, Km substrates, luminescence inhibition | hit rate 6.9% among 360,000 | Luciferin 4-monooxygenase (Photinus pyralis), P08659 | AID 588342, 2011;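 note: plate controls were vehicle for no effect and reference inhibitor for full effect; nearly all actives have a fitted effect of over 55% in size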
Target sequence (P08659 whole entry, looked up): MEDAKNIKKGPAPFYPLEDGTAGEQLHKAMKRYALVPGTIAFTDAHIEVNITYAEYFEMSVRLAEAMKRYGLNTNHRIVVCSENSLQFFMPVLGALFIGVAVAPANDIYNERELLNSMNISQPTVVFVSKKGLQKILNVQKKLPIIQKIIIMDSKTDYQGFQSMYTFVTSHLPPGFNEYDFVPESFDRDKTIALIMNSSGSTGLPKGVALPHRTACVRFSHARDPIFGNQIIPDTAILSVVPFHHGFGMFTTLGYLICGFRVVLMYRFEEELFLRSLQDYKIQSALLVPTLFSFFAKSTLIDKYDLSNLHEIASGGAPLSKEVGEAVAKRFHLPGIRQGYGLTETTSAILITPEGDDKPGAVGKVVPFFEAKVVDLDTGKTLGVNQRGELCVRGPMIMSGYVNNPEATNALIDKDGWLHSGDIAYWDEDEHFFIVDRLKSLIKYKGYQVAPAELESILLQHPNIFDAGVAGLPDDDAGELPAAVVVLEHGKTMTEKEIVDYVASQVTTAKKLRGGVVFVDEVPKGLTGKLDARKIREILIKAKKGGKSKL
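Purified P. pyralis luciferase (10nM final) with 10uM D-luciferin and 10uM ATP (Km levels) in 50mM Tris acetate pH 7.5, 10mM Mg acetate, 0.01% Tween-20, 0.05% BSA; qHTS 6-point titration, ~60 µM downward; luminescence read.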
Rab9 prom act: qHTS Assay for Rab9 Promoter Activators; Huh7 Rab9 promoter-luciferase reporter, luminescence, 24 h; Potency, µM (series often up to 9.22 µM), without a hit: at the top dose activation, negative = inhibition, actives largely listed as activators; hit rate 2.8% among 320,000; AID 485297, 2010; note: % of control where 0% means no effect; nearly all actives have a fitted effect of over 60% in size
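Huh7 cells stably carrying Rab9 promoter–luciferase reporter, plated 1500 cells/well, compound added after 2 h and incubated 24 h at 37 °C; luciferase luminescence then read after 10 min with detection reagent.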
An asterisk follows results filed as active; ? = inconclusive; . = no result given; [ ] = another dose, or the depositor's remark. Calls come from the whole dose curve; as a rule, active = well fitted curve in the direction sought with a large enough effect; inconclusive = small, poorly fitted or top-dose-only effect, or another doubt; inactive = no such curve, though single readings can be large; an effect the other way counts as inactive or inconclusive. Potency is the fitted concentration of half-maximal effect.

SMILES	NPC1 prom act	ELG1 genotox	SMN2 splice up	FLuc modulator	Rab9 prom act
O=C(CSc1nnc(NC(=O)c2cccc(F)c2)s1)NCc1ccco1	?	26%	.	3.4µM*	?
COc1cccc(-n2c(=S)[nH]c3ccccc3c2=O)c1	0%	7%	9%	3%	2%
CC1=NN(c2ccccc2)C(=O)C1/C=C1/C(=O)NC(=O)N(c2cc(C)cc(C)c2)C1=O (stereo not given)	-6%	-1%	-5%	17µM*	-7%
Cc1ccc(Cn2cc(C=O)c(-c3ccc(F)cc3)n2)cc1	5%	0%	.	?	-2%
CN1C(=O)C(=Cc2ccc(N3CCCCCC3)o2)C(=O)N(C)C1=S	?	?	20%	11µM*	?
c1ccc2c(CN3CCCCCC3)c[nH]c2c1	25%	?	.	17µM*	?
COc1ccccc1NC(=O)c1oc2ccccc2c1NC(=O)c1ccccc1C(F)(F)F	.	.	-6%	11µM*	.
N#Cc1cccc(NC(=O)c2sc3nc4c(cc3c2N)N2CCC4CC2)c1	.	.	.	12µM*	.
O=c1c2ccccc2nc(/C=C/c2cccnc2)n1Cc1ccccc1	-4%	-5%	.	27µM*	-5%
CCC12CCN(Cc3ccc(F)cc3)CC1Oc1c(O)cccc12 (stereo not given)	.	.	.	2%	.
Cc1cc2oc(=O)cc(-c3cc4ccccc4o3)c2cc1OC(=O)N(C)C	-13%	1%	.	2%	-5%
N#CS.N=C=S.N=C=S.[Cu].[NH2-].[NH2-].[NH2-].[NH2-].c1ccc2ncccc2c1	.	.	-9%[9.22 µM]	.	.
COC(=O)[C@@H]1C[C@H]1[C@@H](NP(=O)(c1ccccc1)c1ccccc1)c1ccccc1	-3%	18µM*	10µM*	4%	-3%
CN(C)C(=O)Oc1ccc2c(c1)O/C(=C\c1ccc(Cl)cc1)C2=O	?	?	.	?	4.5µM*
N#CCBr	.	.	-4%	.	.
NC1(P(=O)(O)O)CCCCC1	.	.	-2%[9.22 µM]	.	.
O=c1[nH]c(=O)n(Cc2ccccc2)c(O)c1/C=C1\C=Nc2ccccc21	2%	4%	12%	-7%	-1%
Oc1cccc(Cl)c1	.	.	-1%	.	.
Cc1ccc(C(=O)n2c(N)nc3ccccc32)cc1	?	0.21µM*	0.4µM*	0.19µM*	0.1µM*
Cc1ccc(OP(=O)(Oc2ccc(C)cc2)Oc2ccc(C)cc2)cc1	.	.	-10%	.	.
CCOc1ccc(N2C(=O)/C(=C/c3ccco3)C(=O)NC2=S)cc1	-2%	-2%	.	?	-2%
O=C(c1ccccc1)N1CCC2(CC1)OCCO2	-4%	0%	.	1%	0%
Cc1cc(NC(=O)c2cccn(Cc3cccc(Cl)c3)c2=O)no1	.	.	.	-1%	.
C[C@@]12CC[C@H]3[C@H](CCC4=CC(=O)CC[C@H]43)[C@H]1CC[C@H]2OC1(O)C(=O)c2ccccc2C1=O	.	.	6%[9.22 µM]	.	.
CCC(=O)Oc1ccc(C(=O)Nc2cccc(C(=O)c3ccccc3)c2)cc1	3%	-9%	-25%	17µM*	2%
SMILES	NPC1 prom act	ELG1 genotox	SMN2 splice up	FLuc modulator	Rab9 prom act
O=C(CN1CCCCC1)c1ccccc1Cl	3%	4%	-8%	19µM*	14%
NC(=O)c1cccc(-c2cccc(OC(=O)NC3CCCCC3)c2)c1	0%	11%	.	?	0%
C=CCn1c(O)c(C(CC)=Nc2cc(OC)ccc2OC)c(=O)[nH]c1=O	-3%	23µM*	?	8%	3%
CNC(=O)Oc1cccc(-c2cn3cc(OC(=O)NC)ccc3n2)c1	3.5µM*	21µM*	13µM*	3.8µM*	?
Cc1ccc(-c2nn(Cc3ccccc3)cc2C=O)cc1	?	14%	?	19µM*	3.5µM*
O=C1/C(=C/c2ccc(F)cc2)Oc2cc(OC(=O)N3CCOCC3)ccc21	27%	4%	.	5.4µM*	22%
Cc1cccc(N)c1C	.	.	17%	.	.
